Screening data: PubChem, National Center for Advancing Translational Sciences (NCATS)
The list is not random: actives were taken first. Their share in the collection is about 18%.
TGFb inhibitor: qHTS for Inhibitors of TGF-b | HepG2 CAGA-GFP TGF-b/SMAD3 reporter, GFP fluorescence, 18 h; TGF-beta stimulated, 500 pg/mL final | Potency, µM (titrated, usually from 46.1 µM), without a hit: at the highest dose activity, negative = inhibition, most hits filed as inhibitors | hit rate 1.2% among 410,000; note: potency is the fitted concentration of half-maximal effect; % is set by controls: 0 for no effect and ±100 for the full control effect; nearly all actives have a fitted effect of over 65% in size
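Per well, imaged GFP fluorescence of HEPG2 CAGA-GFP cells gives the signal; cells get compound, then TGF-beta (500 pg/mL final), 18 h at 37 degrees C; %Activity versus -TGF-beta and +DMSO controls.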
HepG2 tox: qHTS for Inhibitors of TGF-b: Cytotox Counterscreen; HepG2 CAGA-GFP viability, ATP luminescence, 18 h; Potency, µM (series often up to 46.1 µM), for inactives: at the top dose activity change, negative = cytotoxicity, most hits filed as cytotoxic; hit rate 0.76% among 410,000; AID 588856, 2011; note: potency is the fitted concentration of half-maximal effect
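HepG2 CAGA-GFP cells (1000/well, DMEM with 1% FBS) received compound, then TGF-beta at 500 pg/mL final, and were incubated 18 hours at 37 degrees C. Viability was read by CellTiter-Glo luminescence. Media-only wells were set as complete cell-killing and DMSO as no toxicity.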
DT40 TDP1 CPT: qHTS for Inhibitors of human tyrosyl-DNA phosphodiesterase 1 (TDP1): qHTS in cells in presence of CPT; chicken DT40 Tdp1-/-;hTDP1 cells + 20 nM CPT, ATP luminescence, 48 h; Potency, µM (top dose mostly 46.2 µM), for the others: top-dose activity change, negative = growth inhibition, hits mostly inhibitors; hit rate 12% among 420,000; AID 686979, 2013; note: potency is the fitted concentration of half-maximal effect; % is set by controls: 0 for no effect and ±100 for the full control effect; nearly all actives have a fitted effect of over 55% in size
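Chicken DT40 Tdp1-/- cells complemented with human TDP1, 400 cells/well, exposed to compounds plus 20 nM camptothecin for at least 48 h at 37 C; viability read as ATP content by CellTiter-Glo luminescence.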
IL-1B inflam inh: qHTS for Inhibitors of Inflammasome Signaling: IL-1-beta AlphaLISA Primary Screen; THP-1 LPS/ATP IL-1B secretion, AlphaLISA, 16 h; active compounds read low; activity change, % at 57.5 µM; hit rate 4.7% among 360,000; AID 743279, 2014; in the data active = activity change below about -50%; inconclusive = mostly about -30% to -49%; note: % is set by controls: 0 for no effect and ±100 for the full control effect
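THP-1 cells pretreated 1 hr with compounds (up to 57.5 uM final), then stimulated with LPS (250 ng/mL final) plus ATP (1.25 mM final); secreted IL-1B measured by AlphaLISA after 16 hr, decreased signal indicating inhibition.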
TDP1 cell noCPT: qHTS for Inhibitors of human tyrosyl-DNA phosphodiesterase 1 (TDP1): qHTS in cells in absence of CPT; hit rate 15% among 420,000; Potency, µM (top dose mostly 46.2 µM), inactives show at the highest dose activity change, negative = growth inhibition, actives largely listed as inhibitors; DT40 Tdp1-/- hTDP1 cells, no CPT, ATP luminescence, 48 h; AID 686978, 2013; note: potency is the fitted concentration of half-maximal effect; % is set by controls: 0 for no effect and ±100 for the full control effect; nearly all actives have a fitted effect of over 55% in size
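Camptothecin absent (DMSO only). Human TDP1-complemented DT40 knockout cells, 400 cells/well, 37 °C for minimum 48 hr; ATP measured via CellTiter-Glo, 30 min dark incubation, luminescence.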
TDP1 inh: qHTS Assay for Inhibitors of Tyrosyl-DNA Phosphodiesterase (TDP1). Tyrosyl-DNA phosphodiesterase 1 (Homo sapiens), Q9NUW8. recombinant TDP1, AlphaScreen DNA substrate cleavage. Potency, µM (titrated, usually from 130 µM), inactives show at the highest dose activity change, negative = inhibition, hits mostly inhibitors. hit rate 0.28% among 350,000. AID 485290, 2010; note: potency is the fitted concentration of half-maximal effect; % is set by controls: 0 for no effect and ±100 for the full control effect; nearly all actives have a fitted effect of over 40% in size
Target sequence (Q9NUW8 whole entry, looked up): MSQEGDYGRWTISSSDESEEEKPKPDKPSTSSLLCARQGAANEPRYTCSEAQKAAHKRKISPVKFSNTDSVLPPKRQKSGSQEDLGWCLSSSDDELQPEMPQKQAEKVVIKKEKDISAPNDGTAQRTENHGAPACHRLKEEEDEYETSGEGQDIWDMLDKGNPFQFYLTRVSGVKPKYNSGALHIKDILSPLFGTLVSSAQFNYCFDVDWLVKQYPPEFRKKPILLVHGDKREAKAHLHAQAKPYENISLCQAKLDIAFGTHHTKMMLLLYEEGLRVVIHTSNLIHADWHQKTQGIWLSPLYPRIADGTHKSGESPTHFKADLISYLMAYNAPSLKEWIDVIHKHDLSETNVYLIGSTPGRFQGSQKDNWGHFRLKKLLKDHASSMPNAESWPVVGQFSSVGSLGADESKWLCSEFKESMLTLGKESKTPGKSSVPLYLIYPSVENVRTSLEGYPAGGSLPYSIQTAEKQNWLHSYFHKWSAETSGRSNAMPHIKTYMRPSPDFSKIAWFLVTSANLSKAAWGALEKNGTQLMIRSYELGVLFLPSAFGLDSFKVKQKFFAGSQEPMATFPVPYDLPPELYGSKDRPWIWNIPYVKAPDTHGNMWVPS
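Tdp1 1 nM final; 15 min RT w/ cpd; substrate 15 nM, 5 min; beads 10 ug/ml, 10 min; AlphaScreen read. Neg ctrl: no enzyme.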
* marks the source's active call; other numbers are inactive results; ? = inconclusive; . = no result shown. Unless noted, calls come from the whole dose curve; as a rule, active = well fitted curve in the direction sought with a large enough effect; inconclusive = small, poorly fitted or top-dose-only effect, or another doubt; inactive = no such curve, though single readings can be large; an effect the other way counts as inactive or inconclusive.

SMILES	TGFb inhibitor	HepG2 tox	DT40 TDP1 CPT	IL-1B inflam inh	TDP1 cell noCPT	TDP1 inh
CC(C)(C)c1ccccc1OCC(=O)Nc1ccccc1C(=O)NCc1cccnc1	-19%	-23%	?	-90*	16µM*	10%
CC[n+]1c(C)sc2sc3ccccc3c21	.	.	.	.	.	9%
CC(=O)NC(c1ccccc1)c1nc(/C=C/c2ccccc2)cs1 (stereo not drawn)	2%	-1%	?	-11	?	.
O=C(Nc1c(Cl)cc([N+](=O)[O-])cc1Cl)c1cc(Cl)ccc1O	1.3µM*	-63%	2.5µM*	.	2µM*	4%
Cc1ccc(C)c(CN2CCC(CNC(=O)Nc3ccc(Br)cc3F)CC2)c1	?	-84%	10µM*	-83*	?	0%
COc1cc(/C=N/NC(=O)c2cc(-c3cccc(OC(C)C)c3)nc3ccccc23)ccc1O	?	2%	?	14	2.1µM*	.
Cc1cccc2nc(CNC(=O)CN3Cc4cc(Cl)ccc4OC(C)C3)cn12 (stereo not drawn)	.	.	4.1µM*	.	5.8µM*	.
O=C(Nc1nnc([C@H]2C[C@H](O)[C@@H](CO)O2)s1)c1cccc(Oc2ccccc2)c1	-14%	-4%	-1%	-1	-7%	.
COc1ccc(S(=O)(=O)N2CCN(Cc3ccccc3)CC2)cc1OC	-22%	-16%	-8%	16	?	4%
c1ccc2c(c1)ccn2-n1ccc2ccccc21	16µM*	-58%	-54%	.	13µM*	.
COCCNC(=O)c1ccc(-c2csc(C)n2)cc1	1%	5%	-2%	0	3%	0%
COc1ccc(C2=C(C)C(=O)N(Cc3ccc(C(=O)Nc4ccc(F)cc4C)cc3)S2(=O)=O)cc1	?	-26%	3.3µM*	.	3.7µM*	5%
Cc1sc2ncnc(N3CCC(C(=O)Nc4cc(C(F)(F)F)ccc4OCC(F)(F)F)CC3)c2c1C	?	-47%	?	-56*	18µM*	.
COc1ccc(N(C(=O)c2ccco2)C(C(=O)NC2CCCC2)c2ccc(N(C)C)cc2)cc1 (stereo not drawn)	19%	-19%	?	-21	16µM*	5%
Cc1ccc(NC(=O)CN(C)C(=O)COC(=O)c2nc3nccc(C)n3n2)cc1	22%	-24%	0%	14	2%	1%
COc1ccc(CNC(=O)CCc2c(C)nc3nc(CNC(=O)OC(C)(C)C)nn3c2C)cc1	6%	-16%	-8%	.	-28%	0%
C=C(C)Cn1c2ccc(NC(=O)NCc3ccccc3)cc2c(=O)n1C	-2%	4%	-10%	-2	-5%	.
O=c1[nH]c(=O)n(C2OC(CO)C(O)C2O)cc1F (stereo not drawn)	?	-38%	0.15µM*	-13	0.037µM*	.
CCCCn1c(N)c(NCC)c(=O)[nH]c1=O	9%	7%	?	32	23µM*	5%
O=C(NC(c1ccc(F)cc1)c1ccc2ccccc2n1)C1CCN(Cc2ccc3ccccc3n2)CC1 (stereo not drawn)	13µM*	-47%	?	-21	18µM*	.
CCOc1ccc(-c2nnc3ccc(SCC(=O)Nc4nc5ccc(C)cc5s4)nn23)cc1	?	2%	?	33	26µM*	5%
Cn1c2ccccc2c(=O)c2cc(C#Cc3cccc(N)c3)ccc21	8%	-9%	?	-2	?	1%
O=C(O)c1cc2nc(-c3ccccc3)cc(-c3ccccc3)n2n1	16%	-12%	2%	48	12%	-7%
C=CCn1c(=S)[nH]c2cc(C(=O)NCCc3ccc(S(N)(=O)=O)cc3)ccc2c1=O	-4%	-30%	4%	0	23%	0%
Cc1nc2nc(CNC(=O)OC(C)(C)C)nn2c(C)c1CCC(=O)Nc1ccc2c(c1)OCO2	5%	0%	-5%	-2	0%	5%
SMILES	TGFb inhibitor	HepG2 tox	DT40 TDP1 CPT	IL-1B inflam inh	TDP1 cell noCPT	TDP1 inh
COC(=O)[C@]12CCCCC=C1N(Cc1cccc3ccccc13)C(=O)[C@H](CC(=O)NCc1cccc3ccccc13)C2	.	.	?	-19	?	.
O=C(OCC#CCSc1nnc(-c2cccc3ccccc23)o1)c1ccc(F)nc1	.	.	.	.	.	-5%
C/C(=N\NC(=S)NCc1ccccc1)c1ccc(C#N)cc1	0%	-2%	-10%	0	7%	5%
CC1(C(=O)NC2CCCCCC2)CCN1C(=O)Cc1ccc(-c2ccccc2)cc1 (stereo not drawn)	?	-25%	?	-8	15µM*	.
COc1ccc(-n2c(C)cc(C(=O)Cn3nnc4ccccc4c3=O)c2C)cc1	-9%	-33%	21µM*	0	21µM*	8%
CCn1cc(/C=C(\NC(=O)c2cc(OC)c(OC)c(OC)c2)C(=O)N2CCOCC2)c2ccccc21	-2%	-6%	-3%	-18	?	.
Cc1cc(C)c(C(=O)C(C)OC(=O)Cc2n[nH]c(=O)c3ccccc23)cc1C (stereo not drawn)	-11%	-8%	-17%	0	?	8%
CCc1ccc(S(=O)(=O)Nc2ccc(O)c3ccccc23)cc1	?	-104%	6.5µM*	-16	6.5µM*	.
Clc1ccc2c(ccc[n+]2CCc2ccccc2)c1	-6%	-25%	-30%	.	?	.
Cc1ccc(NC(=O)CN(c2cc(C)cc(C)c2)S(=O)(=O)c2c(C)noc2C)nc1	-21%	-16%	?	-4	?	-4%
CCN(CC(=O)NC(C)C)C(=O)[C@H](C)NC(=O)c1ccc(Br)cc1	-10%	26%	10%	15	6%	4%
CCC(C(=O)NCCCN1CCCC1=O)n1c2ccccc2c2nc(=O)cc(C)n21 (stereo not drawn)	5%	16%	3%	-5	10%	1%
Cn1c(=O)c2cc(NC(=O)CCc3cccnc3)ccc2n1Cc1ccc(F)cc1	5%	-11%	16µM*	-3	?	.
